Results on 10 compounds are retold here after PubChem BioAssay (NCI).

The structures appear in SMILES notation. Compounds without any hit were thinned out: in the full panel of roughly 79,000, 15% have a hit. Values without a mark were called inactive. Active and inactive are the calls of the source. Cut-off read from the data, not from the text of the source: active = growth inhibition above about 70%; inactive = the rest.

Experiment [1] is described as follows: NCI Yeast Anticancer Drug Screen. Data for the rad50 strain (AID 155).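 Note: 0% = growth of vehicle-only cultures of the same strain.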 The note with it: S. cerevisiae rad50 strain growth inhibition, stronger effect = higher value. The method in brief:
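Cells are treated with compound, grown, and their growth is then scored against vehicle-only cultures of the same repair-deficient yeast strain.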

The nature of experiment [2]: NCI Yeast Anticancer Drug Screen. Data for the mec2-1 strain (AID 157). The note with it: S. cerevisiae mec2-1 strain, stronger effect = higher value. The method in brief:
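Each compound was tested on mec2-1 yeast, a strain altered in DNA damage repair or cell cycle control. Growth inhibition is reported relative to vehicle.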

Experiment [3] is described as follows: NCI Yeast Anticancer Drug Screen. Data for the sgs1 mgt1 strain (AID 161).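 Note: 0% = growth of cultures given vehicle only.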 Particulars: S. cerevisiae sgs1 mgt1 strain, stronger effect = higher value. The method in brief: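 Mutant yeast exposed to compound; growth scored against vehicle-only wells.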
Experiment [4] in a line: NCI Yeast Anticancer Drug Screen. Data for the cln2 rad14 strain (AID 165).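 Note: 0% = growth equal to vehicle treated cultures.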 The note with it: S. cerevisiae cln2 rad14 strain, stronger effect = higher value. A digest of the protocol:
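Test compounds were added to cln2 rad14 yeast cultures; inhibition of growth was then determined by comparison with vehicle treatment.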

A short description of experiment [5]: NCI Yeast Anticancer Drug Screen. Data for the bub3 strain (AID 167). The note with it: S. cerevisiae bub3 mutant strain, stronger effect = higher value. A digest of the protocol:
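Part of a panel of yeast mutants defective in DNA damage repair or cell cycle regulation. Each strain is grown with compound, and inhibition is calculated relative to solvent-treated cultures.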

The nature of experiment [6]: NCI Yeast Anticancer Drug Screen. Data for the mlh1 rad18 strain (AID 175). The note with it: S. cerevisiae mlh1 rad18 strain growth inhibition, stronger effect = higher value. A digest of the protocol:
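Inhibition values reflect reduced growth of mutant yeast versus vehicle-treated controls following compound exposure; the mutations affect DNA damage repair.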

The mark [7] stands for this setting: at 5.0 µM (retest, dose inferred, filed as 0.5).
[8] abbreviates: at 50.0 µM (retest, dose inferred, filed as 5.0).

Regarding `COc1ccc([As](O[As](c2ccc(OC)cc2)c2ccc(OC)cc2)c2ccc(OC)cc2)cc1`, the growth inhibition in experiment [1] (setting [7]) is 99% (active); in experiment [1] (setting [8]), 99% (active); in experiment [1] (at 50.0 µM), 99.2% (active); in experiment [2] (setting [7]) it was 100% (active); in experiment [2] (setting [8]), 100% (active); in experiment [2] (at 50.0 µM), 99.6% (active). The growth inhibition in experiment [3] (setting [7]) is 100% (active); in experiment [3] (setting [8]), 100% (active); in experiment [3] (at 50.0 µM) it was 99.5% (active); in experiment [4] (setting [7]), 99% (active); in experiment [4] (setting [8]) it was 99% (active); in experiment [4] (at 50.0 µM) it was 99.4% (active). Moreover, the growth inhibition in experiment [5] (setting [7]) is 99% (active); in experiment [5] (setting [8]), 99% (active); in experiment [5] (at 50.0 µM) it was 99.4% (active); in experiment [6] (setting [7]), 99% (active); in experiment [6] (setting [8]), 99% (active); in experiment [6] (at 50.0 µM), 99.5% (active).

For `C[As](C)SCCC(N)C(=O)NC(CCS[As](C)C)C(=O)O` (stereo not given), the growth inhibition in experiment [1] (setting [7]) is 30%; in experiment [1] (setting [8]), 98% (active); in experiment [1] (at 50.0 µM) it was 88.9% (active); in experiment [2] (setting [7]) it was 20%; in experiment [2] (setting [8]), 99% (active); in experiment [2] (at 50.0 µM) it was 90.8% (active). The growth inhibition in experiment [3] (setting [7]) was -3%; in experiment [3] (setting [8]), 99% (active); in experiment [3] (at 50.0 µM), 89.8% (active); in experiment [4] (setting [7]), 35%; in experiment [4] (setting [8]) it was 98% (active); in experiment [4] (at 50.0 µM) it was 92.2% (active). For the same compound, the growth inhibition in experiment [5] (setting [7]) was 2%; in experiment [5] (setting [8]), 97% (active); in experiment [5] (at 50.0 µM), 90% (active); in experiment [6] (setting [7]) it was 27%; in experiment [6] (setting [8]), 99% (active); in experiment [6] (at 50.0 µM) it was 75.5% (active).

Take `COC(=O)C1=C(C(=O)OC)C2(C)OC1c1ccccc12` (stereo not given): the growth inhibition in experiment [1] (setting [7]) was -5%; in experiment [1] (setting [8]), 96% (active); in experiment [1] (at 50.0 µM), 98.2% (active); in experiment [2] (setting [7]), 4%; in experiment [2] (setting [8]) it was 95% (active); in experiment [2] (at 50.0 µM) it was 98.1% (active). Besides, the growth inhibition in experiment [3] (setting [7]) is 4%; in experiment [3] (setting [8]) it was 96% (active); in experiment [3] (at 50.0 µM) it was 98% (active); in experiment [4] (setting [7]), 0%; in experiment [4] (setting [8]) it was 92% (active); in experiment [4] (at 50.0 µM) it was 93.6% (active). Moreover, the growth inhibition in experiment [5] (setting [7]) was 7%; in experiment [5] (setting [8]) it was 98% (active); in experiment [5] (at 50.0 µM), 97% (active); in experiment [6] (setting [7]), 14%; in experiment [6] (setting [8]) it was 95% (active); in experiment [6] (at 50.0 µM), 98.3% (active).

For `O=NNc1c[nH]c(=O)[nH]c1=O`, the growth inhibition is 1% in experiment [1] (setting [7]); 69% in experiment [1] (setting [8]); 72.6% (active) in experiment [1] (at 50.0 µM); 0% in experiment [2] (setting [7]); 14% in experiment [2] (setting [8]); 5.85% in experiment [2] (at 50.0 µM). For the same compound, the growth inhibition in experiment [3] (setting [7]) was -1%; in experiment [3] (setting [8]), 29%; in experiment [3] (at 50.0 µM), 17.1%; in experiment [4] (setting [7]) it was -5%; in experiment [4] (setting [8]) it was 12%; in experiment [4] (at 50.0 µM) it was 4.3%. Further, the growth inhibition is -1% in experiment [5] (setting [7]); -12% in experiment [5] (setting [8]); 0.3% in experiment [5] (at 50.0 µM); 3% in experiment [6] (setting [7]); 39% in experiment [6] (setting [8]); 21.1% in experiment [6] (at 50.0 µM).

Turning to `COc1ccccc1/C=C/[N+](=O)[O-]`, the growth inhibition in experiment [1] (setting [7]) was 90% (active); in experiment [1] (setting [8]), 98% (active); in experiment [1] (at 50.0 µM), 99.6% (active); in experiment [2] (setting [7]), 65%; in experiment [2] (setting [8]) it was 99% (active); in experiment [2] (at 50.0 µM), 99.7% (active). For the same compound, the growth inhibition is 87% (active) in experiment [3] (setting [7]); 99% (active) in experiment [3] (setting [8]); 99.2% (active) in experiment [3] (at 50.0 µM); 62% in experiment [4] (setting [7]); 99% (active) in experiment [4] (setting [8]); 99.3% (active) in experiment [4] (at 50.0 µM). Also, the growth inhibition in experiment [5] (setting [7]) was 74% (active); in experiment [5] (setting [8]) it was 98% (active); in experiment [5] (at 50.0 µM), 99.2% (active); in experiment [6] (setting [7]), 96% (active); in experiment [6] (setting [8]), 99% (active); in experiment [6] (at 50.0 µM), 99% (active).

`ClCCN(CCCl)CCN1c2ccc3ccccc3c2Sc2ccc3ccccc3c21`: the growth inhibition in experiment [1] (setting [7]) was -3%; in experiment [1] (setting [8]) it was 2%; in experiment [1] (at 50.0 µM) it was 32.7%; in experiment [2] (setting [7]), 0%; in experiment [2] (setting [8]) it was 37%; in experiment [2] (at 50.0 µM), 16.5%. Besides, the growth inhibition in experiment [3] (setting [7]) is -13%; in experiment [3] (setting [8]), 61%; in experiment [3] (at 50.0 µM) it was 85% (active); in experiment [4] (setting [7]), 2%; in experiment [4] (setting [8]) it was 1%; in experiment [4] (at 50.0 µM), -19.2%. Further, the growth inhibition in experiment [5] (setting [7]) is 1%; in experiment [5] (setting [8]), 79% (active); in experiment [5] (at 50.0 µM), 20.8%; in experiment [6] (setting [7]) it was -1%; in experiment [6] (setting [8]) it was 53%; in experiment [6] (at 50.0 µM), 67.9%.

For `O=P1(N2CCOCC2)OC(c2ccccc2)=CCN1c1ccccc1` (stereo not given), the growth inhibition was 3% in experiment [1] (setting [7]); 4% in experiment [1] (setting [8]); -0.15% in experiment [1] (at 50.0 µM); -1% in experiment [2] (setting [7]); -1% in experiment [2] (setting [8]); 47.1% in experiment [2] (at 50.0 µM). In addition, the growth inhibition was 5% in experiment [3] (setting [7]); 81% (active) in experiment [3] (setting [8]); 24.6% in experiment [3] (at 50.0 µM); -1% in experiment [4] (setting [7]); -2% in experiment [4] (setting [8]); 39% in experiment [4] (at 50.0 µM). In addition, the growth inhibition in experiment [5] (setting [7]) was 3%; in experiment [5] (setting [8]) it was 25%; in experiment [5] (at 50.0 µM), 10.3%; in experiment [6] (setting [7]), -1%; in experiment [6] (setting [8]) it was 3%; in experiment [6] (at 50.0 µM) it was -3.45%.

Consider `CC([CH2][Hg][Cl])c1ccccc1` (stereo not given), for which the growth inhibition is 99% (active) in experiment [1] (setting [7]); 99% (active) in experiment [1] (setting [8]); 99.3% (active) in experiment [1] (at 50.0 µM); 100% (active) in experiment [2] (setting [7]); 100% (active) in experiment [2] (setting [8]); 99.5% (active) in experiment [2] (at 50.0 µM). The growth inhibition is 100% (active) in experiment [3] (setting [7]); 99% (active) in experiment [3] (setting [8]); 99.6% (active) in experiment [3] (at 50.0 µM); 99% (active) in experiment [4] (setting [7]); 99% (active) in experiment [4] (setting [8]); 99.5% (active) in experiment [4] (at 50.0 µM). The growth inhibition was 99% (active) in experiment [5] (setting [7]); 99% (active) in experiment [5] (setting [8]); 99.6% (active) in experiment [5] (at 50.0 µM); 100% (active) in experiment [6] (setting [7]); 99% (active) in experiment [6] (setting [8]); 99.5% (active) in experiment [6] (at 50.0 µM).

For the compound `CCOC(=O)c1[nH]cnc1/N=N/N(C)N`, the growth inhibition was 97% (active) in experiment [1] (setting [7]); 98% (active) in experiment [1] (setting [8]); 86.8% (active) in experiment [1] (at 50.0 µM); 99% (active) in experiment [2] (setting [7]); 99% (active) in experiment [2] (setting [8]); 92% (active) in experiment [2] (at 50.0 µM). The growth inhibition is 53% in experiment [3] (setting [7]); 87% (active) in experiment [3] (setting [8]); 90.1% (active) in experiment [3] (at 50.0 µM); 28% in experiment [4] (setting [7]); 81% (active) in experiment [4] (setting [8]); 89.2% (active) in experiment [4] (at 50.0 µM). Moreover, the growth inhibition is 47% in experiment [5] (setting [7]); 88% (active) in experiment [5] (setting [8]); 89.5% (active) in experiment [5] (at 50.0 µM); 97% (active) in experiment [6] (setting [7]); 97% (active) in experiment [6] (setting [8]); 90% (active) in experiment [6] (at 50.0 µM).

For `C[CH2][Sn]([CH2]C)[O][Sn]([Cl])([CH2]C)[CH2]C`, the growth inhibition in experiment [1] (setting [7]) is 51%; in experiment [1] (setting [8]) it was 96% (active); in experiment [1] (at 50.0 µM) it was 87.9% (active); in experiment [2] (setting [7]) it was 35%; in experiment [2] (setting [8]) it was 97% (active); in experiment [2] (at 50.0 µM), 88.3% (active). Moreover, the growth inhibition in experiment [3] (setting [7]) was 37%; in experiment [3] (setting [8]), 97% (active); in experiment [3] (at 50.0 µM), 87.5% (active); in experiment [4] (setting [7]), 19%; in experiment [4] (setting [8]), 91% (active); in experiment [4] (at 50.0 µM), 84% (active). Besides, the growth inhibition in experiment [5] (setting [7]) is 39%; in experiment [5] (setting [8]) it was 96% (active); in experiment [5] (at 50.0 µM), 83.3% (active); in experiment [6] (setting [7]), 75% (active); in experiment [6] (setting [8]) it was 97% (active); in experiment [6] (at 50.0 µM), 86.7% (active).
